# Source: PubChem (Broad Institute)
# esBAF inh: SWI/SNF esBAF complex inhibition. mouse ES cells, Bmi1-luciferase knock-in reporter, 24 h; 100% = twice the neutral-well signal. AID 602393. reporter increase, % at 12.5 µM. actives 2% (n = 350,000); in the data active = activation above about 40%; inconclusive = no clear call, values can overlap the other calls;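 note: a rise in the Bmi1 reporter signal indicates esBAF inhibition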
# MITF TRPM1 HTS: increases MITF-driven TRPM1 promoter luciferase signal; SK-MEL-5 TRPM1-promoter luciferase, 24 h; % of positive control, neutral wells = 0; activation, % at 12.5 µM; actives 0.75% (n = 300,000); AID 588334;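 active = mean activation of at least 80% with every replicate also reaching 80%; inconclusive = mean reaches 80% but some replicate falls short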
# rRNA inh HTS: inhibitors of bacterial rRNA selective over humanized ribosomes. E. coli WT GFP vs humanized-ribosome RFP mutants, fluorescence, 24 h; active compounds read low; DMSO median 0, no signal -100. GFP signal change (wild-type ribosome), % (concentration not given with the values). actives 1.6% (n = 350,000). AID 720706;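 active = significant combined selectivity score with lowered wild-type GFP, culture density cut under 30%, mutant RFP and density less affected; inactive = any of these conditions unmet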
# Wnt bcat act: Wnt/beta-catenin pathway activation; Wnt/beta-catenin reporter cell assay, activator, plate reader; activation, % at 9.35 µM; actives 1.2% (n = 300,000); in the data active = activation above about 30%, passing the limit was not always enough; inconclusive = no clear call, values can overlap the other calls
# MLL AF4-AF9 inh: blocks AF4 peptide binding to human AF9. P42568. AlphaScreen, biotin-AF4 peptide binding to FLAG-AF9. inhibition, % at 10 µM. actives 0.47% (n = 350,000);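 active = every replicate reaching a set inhibition limit, whatever the replicate mean, cut at about 25% in these data; inconclusive = mean inhibition reaches that limit but some replicates miss it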
# Target sequence (P42568 whole entry, looked up): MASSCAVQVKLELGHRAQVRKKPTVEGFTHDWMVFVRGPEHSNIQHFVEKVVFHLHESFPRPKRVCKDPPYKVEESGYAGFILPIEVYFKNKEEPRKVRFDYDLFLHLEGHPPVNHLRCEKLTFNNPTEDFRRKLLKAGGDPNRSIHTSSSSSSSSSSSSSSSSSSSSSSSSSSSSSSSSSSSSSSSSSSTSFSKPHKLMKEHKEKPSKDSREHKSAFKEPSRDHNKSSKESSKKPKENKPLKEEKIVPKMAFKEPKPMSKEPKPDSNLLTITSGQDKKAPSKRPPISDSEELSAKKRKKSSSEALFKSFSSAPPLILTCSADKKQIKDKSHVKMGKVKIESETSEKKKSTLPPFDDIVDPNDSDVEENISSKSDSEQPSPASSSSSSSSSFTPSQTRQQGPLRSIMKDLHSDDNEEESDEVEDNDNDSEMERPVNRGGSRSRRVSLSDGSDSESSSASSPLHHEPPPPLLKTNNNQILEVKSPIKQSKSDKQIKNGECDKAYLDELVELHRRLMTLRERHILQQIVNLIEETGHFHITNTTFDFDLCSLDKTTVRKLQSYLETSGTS
# Numbers stand for hits; . = inactive; ? = inconclusive; / = not tested or not shown; ! = not active in a repeat. This is a sample that favours compounds with a hit; in the whole collection about 3.7% have one here.
SMILES,esBAF inh,MITF TRPM1 HTS,rRNA inh HTS,Wnt bcat act,MLL AF4-AF9 inh
COc1ccc(N(CC(=O)Nc2ccccc2C(=O)N2CCOCC2)S(=O)(=O)c2ccc(F)cc2)cc1,/,.,/,.,/
CSc1ccccc1OCc1cc(C(=O)N(C)Cc2c(C)n[nH]c2C)no1,.,.,/,/,/
Cc1nc(/C(=N/O)C(N)=O)cs1,.,.,.,.,.
CN(/N=C/c1ccncc1)C1=NCCN1,.,.,.,.,.
O=C(NC(Cc1c[nH]c2ccccc12)C(=O)O)c1ccc(F)cc1 (stereo not drawn),/,.,.,.,.
CCCc1cc(C(=O)Nc2cccc(Cl)c2)no1,54,/,.,47,.
Cc1ccc(S(=O)(=O)N2[C@@H](c3ccc(Cl)cc3)C(C(=O)O)=CC[C@H]2c2cccc(Cl)c2)cc1,.,.,.,.,.
Cc1ccc(SCC(=O)NNC(=O)CNC(=O)c2ccc(Br)cc2)cc1,.,.,.,.,.
Cc1nn2c(SCC(=O)c3cccs3)cc(C(C)(C)C)nc2c1-c1ccccc1,/,.,-30,.,.
CCOc1c(Br)cc(CNc2ccc(N3CCN(C(C)=O)CC3)cc2)cc1OC,/,.,.,.,27
CC(C)C[C@@H](CSc1ccc(Br)cc1)N1CCN(C)CCC1=O,44,81,.,.,.
NC(=O)c1ccccc1NC(=O)COc1ccc2c(c1)OCO2,48,132,.,.,?
Cc1ccc2nc(-c3ccc(NC(=O)CN4CCN(c5ccccn5)CC4)cc3)sc2c1,/,/,.,36,.
CC(NCc1ccccc1Cl)C(=O)Nc1ccc(C#N)cc1 (stereo not drawn),/,.,-29,.,.
COC(=O)c1ccc(Cl)cc1NC(=O)/C=C/c1ccc(C)o1,/,.,.,.,.
O=C(Nc1nnc(CCc2ccccc2)s1)c1ccco1,.,.,/,.,/
Nc1[nH]ncc1-c1ccc(Cl)cc1,/,.,.,.,.
CC(C)c1ccc2c(c1)C1(NN=C(c3ccccc3)S1)C(=O)N2 (stereo not drawn),87,.,/,.,/
COc1cc(Cl)ccc1OCc1cc(C(=O)NCC(C)(C)N2CCOCC2)no1,.,.,.,.,.
CN(C)c1ccnc(Oc2ccc(Cl)cc2)c1C#N,.,.,.,.,.
N#CCC(=O)N/N=C\c1ccccc1OC/C=C/c1ccccc1,63.8,.,.,.,.
CC(C)n1cc(/C=C(\C#N)S(=O)(=O)c2ccccc2)c2ccccc21,.,.,/,.,/
CC(C)CN(C(=O)CCNC(=O)c1ccccc1Cl)C1CCS(=O)(=O)C1 (stereo not drawn),.,.,.,32,.
Cc1cc(NC(=O)CSc2nccn2-c2cccc(C)c2C)no1,/,.,-28,.,.
Cc1nnc(NC(=O)COc2ccccc2)s1,.,.,/,.,/
SMILES,esBAF inh,MITF TRPM1 HTS,rRNA inh HTS,Wnt bcat act,MLL AF4-AF9 inh
COc1cc(C)ccc1OCc1cc(C(=O)N2CCCCCCC2)no1,55.4,.,.,.,.
C=CCn1cccc(C(=O)Nc2ccc(SC)cc2)c1=O,55,.,.,.,.
Cn1nnc(NC(=O)c2ccc3ccccc3c2)n1,.,.,/,/,/
O=C(C[C@H]1C=C[C@H](NC(=O)c2ccncc2)[C@@H](CO)O1)NCCc1ccncc1,.,/,.,/,.
CCOC(=O)c1ccoc1CN1CCN(S(=O)(=O)c2ccc(C)c(C)c2)CC1,.,.,-20,.,.
COc1ccc(N(CC(=O)Nc2ccccc2SC)S(C)(=O)=O)cc1OC,.,/,/,/,/
O=C(c1cccs1)n1cc(C(=S)N2CCOCC2)c2ccccc21,.,.,/,50,/
O=C(NCc1ccccc1)c1cc(-c2ccco2)on1,42,.,.,.,.
O=c1[nH]c2ccccc2nc1/C=C/c1ccc(O)cc1,51,.,.,.,.
S=c1nc(-c2ccccc2)oc2c1CCCC2,/,.,/,74,/
O=C(CCS(=O)(=O)c1ccccc1)Nc1ncc([N+](=O)[O-])s1,.,.,-22,.,.
N#CC1=C(SCC(=O)Nc2ccccc2)NC(=O)CC1c1ccco1 (stereo not drawn),79.0,.,/,/,/
O=C(Nc1ccc(C(O)(C(F)(F)F)C(F)(F)F)cc1)c1ccc(Cl)c([N+](=O)[O-])c1,.,.,.,.,.
CCOC(=O)COn1c(-c2cccc(Cl)c2)nc2ccc([N+](=O)[O-])cc21,/,87,/,/,/
O=C(O)CCc1ccc(S(=O)(=O)Nc2ccc(OCc3ccccc3)cc2)cc1,.,.,.,.,.
COc1cc2cc(CCCOC(=O)c3ccc(Br)cc3)oc(=O)c2cc1OC,.,.,.,.,.
Cc1nn(C)cc1CNC(=O)c1ccccc1Br,.,.,/,/,/
NC(=O)c1cc(Cc2ccccc2)sc1NC(=O)c1ccco1,85,118,.,.,.
O=C(c1c[nH]c2ccccc12)C(Cl)c1ccccc1 (stereo not drawn),.,.,-24,.,.
COc1cccc(-c2nn(-c3ccccc3)cc2CNC(C)Cn2cncn2)c1 (stereo not drawn),.,.,.,.,.
O=C(/C=C/c1cccs1)Nc1scc(-c2ccccc2)c1C(=O)O,/,.,.,.,26.8
COc1ccc(NC(=O)CN(C)C(=O)CSc2ccc(Br)cc2)cc1,.,.,-30,.,.
COc1ccc(C(=O)COC(=O)c2ccc(Cl)nc2)cc1OC,.,.,.,.,.
COc1cccc(NC(=O)c2oc3ccc(S(=O)(=O)N4CCOCC4)cc3c2C)c1,/,.,.,.,.
CC(=O)Nc1ccc(/C=C/c2ccc3cccc([N+](=O)[O-])c3n2)cc1,/,.,-16,.,.
SMILES,esBAF inh,MITF TRPM1 HTS,rRNA inh HTS,Wnt bcat act,MLL AF4-AF9 inh
Cc1cccc(C(=O)c2c(N)sc3c2CCCC3)c1,/,.,/,37.5,/
O=C(/C=C/c1cccs1)Nc1nc(-c2ccccc2)cs1,.,.,/,/,/
CCCCn1c(=O)[nH]c2nc3cc(N)ccc3nc2c1=O,/,.,.,.,.
COc1ccc(C(=O)NCC(=O)OCC(=O)c2c[nH]c3ccccc23)cc1,.,/,.,.,.
O=C(c1ccncc1)N1CCc2ccccc2C1,.,.,.,.,.
Cc1ccc(OC(=O)N2CCOCC2)cc1,.,/,/,.,/
COc1ccc(NC(=O)c2cnn(-c3ccccc3)c2C)c(OC)c1,.,.,.,.,.
O=C(NCC1CC1)c1ccc2c3n(nc2c1)-c1ccc(Cl)cc1CO3,44,.,.,.,.
CCOC(=O)c1c(C)[nH]c(N=Nc2cccc(OC)c2)c1C,66,130,.,45,.
Cc1cccc(C)c1OCC(O)CN1CCN(c2ccccn2)CC1 (stereo not drawn),/,.,.,.,.
C[C@H](CO)N1C[C@H](C)[C@H](CN(C)CC2CCCCC2)Oc2ccc(NS(=O)(=O)c3cccs3)cc2C1=O,.,/,.,/,.
COc1ccc(C=C2C(=O)OC(C)(C)OC2=O)cc1OC,.,.,.,.,.
COc1cc(Cl)ccc1OCc1cc(C(=O)NCc2cc(C(C)C)no2)no1,79,.,.,51,.
